For some assays here: Measured potencies and affinities stand elsewhere.
Columns and labels:
Parameters in all cases: scale not given: direction of the effect not stated beside the values
[1] = target: Protein translocase subunit SecA (Escherichia coli (strain K12)) (UniProt P10408); assay: Assay to Identify E. coli SecA ATPase Inhibitors; format: functional; conditions: 30 µM
[2] = target: T1, Ubiquitin-activating enzyme e1, putative (Leishmania donovani (strain BPK282A1)) (UniProt E9BSI1); assay: Leishmania donovani Ubiquitin Activating Enzyme (LdE1); format: functional; conditions: 30 µM
T1 sequence (whole entry): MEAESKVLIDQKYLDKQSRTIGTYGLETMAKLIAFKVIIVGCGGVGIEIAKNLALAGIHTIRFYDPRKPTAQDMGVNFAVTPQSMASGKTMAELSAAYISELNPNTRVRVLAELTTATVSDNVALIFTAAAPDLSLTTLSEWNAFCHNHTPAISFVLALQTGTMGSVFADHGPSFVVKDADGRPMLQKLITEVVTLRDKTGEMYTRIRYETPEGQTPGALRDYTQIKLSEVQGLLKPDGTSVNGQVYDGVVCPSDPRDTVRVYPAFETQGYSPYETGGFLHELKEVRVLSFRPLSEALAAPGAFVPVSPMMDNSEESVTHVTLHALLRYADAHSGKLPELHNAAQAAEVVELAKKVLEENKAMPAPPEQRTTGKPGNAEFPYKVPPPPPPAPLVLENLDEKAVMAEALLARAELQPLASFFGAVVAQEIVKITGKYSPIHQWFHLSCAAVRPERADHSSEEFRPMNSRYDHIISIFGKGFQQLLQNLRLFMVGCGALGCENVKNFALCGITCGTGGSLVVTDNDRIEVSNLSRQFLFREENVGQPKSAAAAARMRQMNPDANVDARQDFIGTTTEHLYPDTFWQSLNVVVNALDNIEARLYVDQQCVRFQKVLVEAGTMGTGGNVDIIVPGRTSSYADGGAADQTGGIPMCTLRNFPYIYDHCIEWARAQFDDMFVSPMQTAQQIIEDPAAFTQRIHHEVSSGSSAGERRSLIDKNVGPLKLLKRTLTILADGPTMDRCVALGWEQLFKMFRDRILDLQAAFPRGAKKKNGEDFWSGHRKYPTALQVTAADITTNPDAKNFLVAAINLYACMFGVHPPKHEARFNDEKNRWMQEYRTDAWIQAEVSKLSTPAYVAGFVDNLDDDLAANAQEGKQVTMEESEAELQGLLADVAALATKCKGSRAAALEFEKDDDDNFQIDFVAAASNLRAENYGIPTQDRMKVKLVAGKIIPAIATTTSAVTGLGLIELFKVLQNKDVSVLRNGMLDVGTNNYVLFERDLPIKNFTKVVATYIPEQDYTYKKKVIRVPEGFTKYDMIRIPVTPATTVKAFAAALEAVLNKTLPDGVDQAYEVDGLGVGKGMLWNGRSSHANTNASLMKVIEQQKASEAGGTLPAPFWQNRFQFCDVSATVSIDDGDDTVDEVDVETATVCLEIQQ

[3] = target: AMP-activated protein kinase, AMPK (Homo sapiens) (UniProt P54646+O43741+P54619+Q9UGJ0+Q9Y478+Q13131+Q9UGI9); assay: AMP-dependent Kinase enzyme assay. An in vitro enzyme assay that detects ADP turnover that is directly proportional to AMPK activity. This uses naive AMPK that is activated during the assay with MK-8722; format: functional; conditions: 30 µM
[4] = target: Sialic acid-binding Ig-like lectin 9 (Homo sapiens) (UniProt Q9Y336); assay: Hs-Siglec9 ALPHAscreen SOP 20170721; conditions: 10 µM
Chain of Sialic acid-binding Ig-like lectin 9 (Homo sapiens) (Q9Y336 whole entry): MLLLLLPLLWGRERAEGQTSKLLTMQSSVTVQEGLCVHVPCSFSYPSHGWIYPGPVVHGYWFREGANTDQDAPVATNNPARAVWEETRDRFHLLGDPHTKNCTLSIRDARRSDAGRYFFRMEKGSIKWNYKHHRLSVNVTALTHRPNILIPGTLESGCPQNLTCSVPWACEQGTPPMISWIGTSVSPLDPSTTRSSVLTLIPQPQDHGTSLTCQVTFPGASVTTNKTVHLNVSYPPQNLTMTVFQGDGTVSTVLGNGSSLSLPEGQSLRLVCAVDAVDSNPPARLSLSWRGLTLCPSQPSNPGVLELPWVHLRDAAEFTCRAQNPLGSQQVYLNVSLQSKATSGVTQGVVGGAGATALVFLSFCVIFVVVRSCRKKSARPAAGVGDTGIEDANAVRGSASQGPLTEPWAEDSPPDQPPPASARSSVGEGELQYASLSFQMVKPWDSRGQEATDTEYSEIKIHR

Trypanosoma cruzi = assay: Trypanosoma cruzi phosphomannomutase and mannose-1-phosphate guanylyltransferase assay; format: functional; conditions: 10 µM
[5] = target: T2, Arginase-2, mitochondrial (Homo sapiens) (UniProt P78540); assay: in vitro enzyme assay to detect the production of urea directly proportional to the activity of Arginase II; format: functional; conditions: 33.3 µM; further: in the data most compounds retested in dose-response had high values
T2 sequence (whole entry): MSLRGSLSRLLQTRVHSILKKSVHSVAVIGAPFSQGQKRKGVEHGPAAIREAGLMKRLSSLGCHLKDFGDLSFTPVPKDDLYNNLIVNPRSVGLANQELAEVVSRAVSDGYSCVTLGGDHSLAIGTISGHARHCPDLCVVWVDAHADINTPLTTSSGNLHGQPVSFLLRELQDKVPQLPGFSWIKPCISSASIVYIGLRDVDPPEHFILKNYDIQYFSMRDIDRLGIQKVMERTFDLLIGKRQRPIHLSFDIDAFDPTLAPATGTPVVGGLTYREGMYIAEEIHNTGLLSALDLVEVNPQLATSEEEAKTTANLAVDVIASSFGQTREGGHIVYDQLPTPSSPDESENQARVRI

[6] = target: T3, Proteasome subunit beta (Trypanosoma cruzi) (UniProt O96673); assay: Trypanosoma cruzi proteasome chymotrypsin-like activity (TcProtChymo) assay.; further: in the data most compounds retested in dose-response had high values; format: functional; conditions: 9.37 µM
T3 sequence (whole entry): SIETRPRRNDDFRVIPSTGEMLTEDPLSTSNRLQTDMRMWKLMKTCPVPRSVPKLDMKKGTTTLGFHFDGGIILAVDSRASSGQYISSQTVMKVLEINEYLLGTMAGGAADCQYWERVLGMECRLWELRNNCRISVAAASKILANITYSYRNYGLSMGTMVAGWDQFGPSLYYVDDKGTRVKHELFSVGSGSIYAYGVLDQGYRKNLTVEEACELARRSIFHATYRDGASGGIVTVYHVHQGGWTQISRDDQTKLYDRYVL

Homo sapiens = organism: Homo sapiens; assay: To identify inhibition of the IFN signalling (Jak-Stat) pathway via expression of an eGFP reporter gene under the control of an IFN-stimulated response element (ISRE) containing MxA promoter.; format: functional; conditions: 30 µM
[7] = target: T4, Tyrosyl-tRNA synthetase, putative (Trypanosoma cruzi (strain CL Brener)) (UniProt Q4DSP6); assay: Trypanosoma cruzi tyrosyl tRNA synthetase (TcYRS) _High Tyrosine SOP; format: functional; conditions: 30 µM; further: in the data most compounds retested in dose-response had high values
T4 sequence (whole entry): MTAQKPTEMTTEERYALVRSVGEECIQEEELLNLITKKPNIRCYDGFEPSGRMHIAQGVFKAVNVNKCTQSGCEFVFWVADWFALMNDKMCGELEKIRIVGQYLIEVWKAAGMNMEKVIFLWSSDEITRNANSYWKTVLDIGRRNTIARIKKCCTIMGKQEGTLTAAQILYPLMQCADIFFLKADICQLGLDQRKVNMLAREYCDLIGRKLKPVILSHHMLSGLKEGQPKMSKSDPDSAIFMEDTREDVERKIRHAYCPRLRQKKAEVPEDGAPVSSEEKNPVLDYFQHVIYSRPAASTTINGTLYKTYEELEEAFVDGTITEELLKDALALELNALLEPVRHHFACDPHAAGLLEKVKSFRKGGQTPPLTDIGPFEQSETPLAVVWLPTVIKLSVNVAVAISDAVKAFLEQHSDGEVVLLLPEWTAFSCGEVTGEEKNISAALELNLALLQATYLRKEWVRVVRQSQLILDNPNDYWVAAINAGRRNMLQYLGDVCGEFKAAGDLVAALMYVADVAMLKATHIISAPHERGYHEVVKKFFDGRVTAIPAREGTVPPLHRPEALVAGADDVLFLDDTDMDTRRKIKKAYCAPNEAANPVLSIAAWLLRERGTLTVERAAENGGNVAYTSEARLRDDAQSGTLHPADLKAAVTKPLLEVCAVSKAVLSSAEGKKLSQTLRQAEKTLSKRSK

[8] = target: T4, Tyrosyl-tRNA synthetase, putative (Trypanosoma cruzi (strain CL Brener)); assay: Trypanosoma cruzi tyrosyl tRNA synthetase (TcYRS) SOP; format: functional; conditions: 30 µM
[9] = target: Chromo domain-containing protein 1 (Saccharomyces cerevisiae (strain ATCC 204508 / S288c) (Baker's yeast)) (UniProt P32657); assay: ScCHD-1 Enzyme Inhibition Assay; format: functional; conditions: 30 µM; further: in the data most compounds retested in dose-response had high values
Chain of Chromo domain-containing protein 1 (Saccharomyces cerevisiae (strain ATCC 204508 / S288c) (Baker's yeast)) (P32657 whole entry, the tested form may be a part): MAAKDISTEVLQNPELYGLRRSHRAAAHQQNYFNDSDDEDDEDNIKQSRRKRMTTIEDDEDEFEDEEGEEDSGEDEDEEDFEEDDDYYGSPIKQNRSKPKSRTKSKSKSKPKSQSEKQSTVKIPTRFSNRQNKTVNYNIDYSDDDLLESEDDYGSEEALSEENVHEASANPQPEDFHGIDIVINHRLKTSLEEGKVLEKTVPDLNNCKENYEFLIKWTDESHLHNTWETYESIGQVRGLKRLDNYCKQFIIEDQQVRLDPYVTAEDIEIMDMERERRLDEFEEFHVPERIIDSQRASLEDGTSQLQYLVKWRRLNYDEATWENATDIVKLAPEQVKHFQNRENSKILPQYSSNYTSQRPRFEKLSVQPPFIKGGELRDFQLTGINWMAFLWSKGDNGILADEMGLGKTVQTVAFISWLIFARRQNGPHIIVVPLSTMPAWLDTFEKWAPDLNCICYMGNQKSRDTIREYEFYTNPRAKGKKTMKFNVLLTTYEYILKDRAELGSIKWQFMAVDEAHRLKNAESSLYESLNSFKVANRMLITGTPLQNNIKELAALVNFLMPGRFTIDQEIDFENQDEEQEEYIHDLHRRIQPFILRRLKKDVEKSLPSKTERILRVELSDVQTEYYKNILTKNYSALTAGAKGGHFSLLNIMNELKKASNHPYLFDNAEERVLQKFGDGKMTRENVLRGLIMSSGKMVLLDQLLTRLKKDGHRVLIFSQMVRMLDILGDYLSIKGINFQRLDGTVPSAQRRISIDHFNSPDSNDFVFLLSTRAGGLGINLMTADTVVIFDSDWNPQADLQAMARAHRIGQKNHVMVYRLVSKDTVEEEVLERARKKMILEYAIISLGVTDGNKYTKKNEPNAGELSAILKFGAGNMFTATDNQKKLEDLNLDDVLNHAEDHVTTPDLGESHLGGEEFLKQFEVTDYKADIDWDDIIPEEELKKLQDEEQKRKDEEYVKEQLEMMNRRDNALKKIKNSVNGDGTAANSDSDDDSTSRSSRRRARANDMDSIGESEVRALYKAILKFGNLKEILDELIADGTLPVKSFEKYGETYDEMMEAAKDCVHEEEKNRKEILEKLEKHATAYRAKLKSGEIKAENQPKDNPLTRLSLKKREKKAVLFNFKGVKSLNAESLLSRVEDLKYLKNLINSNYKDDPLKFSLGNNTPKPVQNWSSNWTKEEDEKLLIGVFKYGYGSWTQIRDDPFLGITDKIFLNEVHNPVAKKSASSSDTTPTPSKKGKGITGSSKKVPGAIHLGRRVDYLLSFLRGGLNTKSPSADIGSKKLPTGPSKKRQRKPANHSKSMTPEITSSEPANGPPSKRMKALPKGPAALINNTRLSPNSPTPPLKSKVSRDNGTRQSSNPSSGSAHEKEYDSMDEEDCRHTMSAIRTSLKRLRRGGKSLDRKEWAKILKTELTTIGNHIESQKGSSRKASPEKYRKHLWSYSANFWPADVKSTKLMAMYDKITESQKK

Chain of Protein translocase subunit SecA (Escherichia coli (strain K12)) (P10408 whole entry): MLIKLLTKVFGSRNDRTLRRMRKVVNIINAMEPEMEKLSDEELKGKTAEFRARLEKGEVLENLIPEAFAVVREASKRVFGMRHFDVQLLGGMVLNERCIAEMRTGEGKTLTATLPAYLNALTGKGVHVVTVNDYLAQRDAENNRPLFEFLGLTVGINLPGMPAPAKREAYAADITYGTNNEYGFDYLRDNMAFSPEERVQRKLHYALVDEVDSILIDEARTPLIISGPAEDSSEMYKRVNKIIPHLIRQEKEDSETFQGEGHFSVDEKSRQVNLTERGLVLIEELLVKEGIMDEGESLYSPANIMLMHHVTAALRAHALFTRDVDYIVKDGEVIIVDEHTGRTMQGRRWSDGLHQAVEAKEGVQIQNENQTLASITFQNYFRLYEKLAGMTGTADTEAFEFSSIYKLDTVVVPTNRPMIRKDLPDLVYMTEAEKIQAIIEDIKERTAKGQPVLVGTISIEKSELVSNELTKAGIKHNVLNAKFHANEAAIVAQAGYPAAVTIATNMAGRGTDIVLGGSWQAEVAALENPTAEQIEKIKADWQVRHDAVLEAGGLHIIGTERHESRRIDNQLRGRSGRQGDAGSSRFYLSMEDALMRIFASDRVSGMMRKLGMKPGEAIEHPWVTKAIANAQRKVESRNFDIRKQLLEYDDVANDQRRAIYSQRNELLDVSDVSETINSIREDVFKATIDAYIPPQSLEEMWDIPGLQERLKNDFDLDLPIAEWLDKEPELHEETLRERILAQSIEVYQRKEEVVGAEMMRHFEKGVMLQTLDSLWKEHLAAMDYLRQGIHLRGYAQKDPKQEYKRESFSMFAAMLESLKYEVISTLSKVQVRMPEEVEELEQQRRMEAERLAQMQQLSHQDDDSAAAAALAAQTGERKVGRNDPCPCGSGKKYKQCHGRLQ

| Compound | Percent Effect [1] | Percent Effect [2] | Percent Effect [3] | Percent Effect [4] | Percent Effect (Trypanosoma cruzi) | Percent Effect [5] | Percent Effect [6] | Percent Effect (Homo sapiens) | Percent Effect [7] | Percent Effect [8] | Percent Effect [9] |
| --- | --- | --- | --- | --- | --- | --- | --- | --- | --- | --- | --- |
| COc1ccc(F)cc1C(C)NC(=O)c1nnc(C)s1 (configuration not stated) | -4.77% | -2.7% | 0.954% | -9.5% | -2.05% | 0.248% | -4.89% | -14.3% | -3.23% | -1.24% | 3.82% |
| O=C(NCc1ccco1)[C@H]1C[C@@H]2CCN(c3ccncn3)C[C@@H]2O1 | -3.35% | 10.7% | 1.73% | 2.91% | 6.56% | -56.5% | 16.9% | -18.7% | 6.25% | 17.5% | -5.87% |
| COc1ccccc1OCC(=O)Nc1ncccc1Cl | -3.19% | 15.3% | -6.62% | 22.9% | 2.62% | -2.65% | 4.39% | -9.45% | 3.16% | 10.3% | -3.43% |
| c1cc(CNCC2OCCc3cn(CC4CCOCC4)nc32)ccn1 (configuration not stated) | -0.867% | -37.8% | 1.52% | -8.34% | 1.86% | 4.78% | 29% | 18.1% | 6.49% | 17.9% | 1.56% |
| O=C1CC[C@H]2[C@H](CCN2C(=O)C2CCCO2)N1Cc1ccncc1 (some centres not stated) | -2.88% | 22.7% | -8.21% | -5.26% | 2.36% | -8.63% | 14.1% | 12.9% | 1.06% | 7.69% | -8.01% |
| Cc1cccc(CN2CCN(Cc3ccccc3)CC(O)C2)n1 (configuration not stated) | -1.78% | 0% | -4.59% | 2.56% | -0.193% | -1.43% | 9.14% | 4.22% | 8.99% | 19.5% | -3.04% |
| Cc1cnn(Cc2cc(F)ccc2F)c1NC(=O)C1COCCO1 (configuration not stated) | -7.31% | 2.67% | 1.44% | 22.4% | 0.876% | 4.17% | 5.75% | 5.83% | 4.92% | 13.6% | -4.84% |
| COCCCN(C)Cc1nc2c(cnn2C)c(=O)[nH]1 | -5.54% | 21.1% | -0.426% | -2.13% | 7.75% | 3.96% | 18.4% | -3.84% | 2.46% | 25.9% | -9.74% |
| CC(NC(=O)NCCCc1n[nH]c(N)c1C#N)c1cccs1 (configuration not stated) | -4.67% | 22.8% | 38.5% | -12.2% | 6.52% | -14.1% | 16.6% | 15.9% | 8.37% | 24.1% | -7.24% |
| Cc1n[nH]c(C)c1NC(=O)CN1CCOC(Cn2cccn2)C1 (configuration not stated) | -4.71% | 2.6% | 7.29% | -4.25% | 6.95% | -4% | 8.16% | 10.5% | 3.81% | 9.41% | -16.3% |
| N#CCCCS(=O)(=O)N1CCCC1CC(=O)c1cccs1 (configuration not stated) | -2.19% | 2.7% | -3.83% | 2.31% | -1.93% | -3.81% | 3.1% | -1.42% | -0.529% | -4.88% | -0.34% |
| COc1ccc(NC(=O)CCc2c(C)nc3cc(O)nn3c2C)cn1 | -3.54% | 0% | -317% | 9.4% | 6.18% | 0.356% | 8.62% | 25.5% | 7.77% | 21.9% | -8.7% |
| Cc1cnn(CC2CCCCN2C(=O)c2cc(C(N)=O)cs2)c1 (configuration not stated) | -8.81% | 1.27% | 1.77% | -2.33% | 0.308% | -2.37% | 8.4% | 17.1% | -1.04% | -5.06% | -0.902% |
| Cc1ccccc1CN1CCN(Cc2nccn2C)CC1 | -3.45% | 5.41% | -4.75% | 4.96% | -3.3% | -1.6% | 0.36% | 16.1% | 3.45% | 3.7% | -1.25% |
| CC(=O)NCC(=O)N1CCOC2(CCCN(c3cccnc3)C2)C1 (configuration not stated) | -5.02% | 2.7% | -2.24% | 1.82% | -6.05% | 0.833% | 15.3% | 7.03% | 8.91% | 6.1% | -2.32% |
| CCn1c(NCc2ccco2)nc2c(C)nn(C)c2c1=O | -2.68% | 20% | 4.54% | -6.91% | 3.93% | 92.8% | 22.6% | 7.87% | 9.52% | 17.9% | -14% |
| O=C(CN(Cc1cccnc1)CC1CCCO1)Nc1ccc(F)cc1 (configuration not stated) | -3.61% | 2.74% | 1.19% | 0.415% | -2.35% | -1.82% | 10.3% | 5.96% | 0% | 0% | 0.815% |
| CCOc1cc(/C=C/c2ncc(C(=O)O)s2)cc(Cl)c1OC | -1.71% | 8.86% | 6.6% | 1.04% | -7.28% | -4.52% | 12.3% | 10.1% | 0% | 7.59% | -21.1% |
| CC(C)c1cc(NC(=O)CN2CCc3cncnc3C2)on1 | -5.41% | 10.4% | -22.4% | 3.99% | 1.31% | -5.34% | 4.39% | -5.17% | 16.5% | 21.9% | -6.84% |
| CCn1cc(CN(C)S(=O)(=O)c2cc(Cl)ccc2Cl)cn1 | -0.942% | 14.7% | -0.125% | -2.27% | -6.09% | -8.98% | 15.9% | 2.3% | 0% | 7.69% | -9.05% |
| Cc1ccc(-c2nnc(CN3CCOC(Cn4cccn4)C3)o2)cc1 (configuration not stated) | -4.11% | 10.1% | -1.13% | 4.66% | 0.661% | 3.42% | 7.45% | 4.27% | 2.46% | 11.4% | -5.6% |
| CSCC[C@H](NC(=O)Cn1ccc2c(Cl)cccc21)C(=O)O | 0.448% | 12% | 2.92% | 2.75% | -3.93% | -6.87% | 15.2% | -1.36% | 3.17% | 7.69% | -6.56% |

Reference: ChEMBL document CHEMBL3988442, “University of Dundee, Small-Polar-MMV Screening Library” (2021)
